# Assay results as given in PMC4336329 (PLoS ONE, 2015).
# Among all 310,000 compounds or so, about 14,000 (4.5%) showed an effect of 50% or more. Effects have a minus sign here. The entries come from a sample that favours strong results as a whole.
# Target: human ether-à-go-go-related gene (hERG) potassium channel (human, UniProt Q12809)
# Assay: primary screen, population patch clamp on CHO cells stably expressing hERG; higher = less effect of the substance
# 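Note: peak tail current of the secondary pulse compared with the same well before compound.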
# human ether-à-go-go-related gene (hERG) potassium channel, sequence (Q12809 whole entry, looked up): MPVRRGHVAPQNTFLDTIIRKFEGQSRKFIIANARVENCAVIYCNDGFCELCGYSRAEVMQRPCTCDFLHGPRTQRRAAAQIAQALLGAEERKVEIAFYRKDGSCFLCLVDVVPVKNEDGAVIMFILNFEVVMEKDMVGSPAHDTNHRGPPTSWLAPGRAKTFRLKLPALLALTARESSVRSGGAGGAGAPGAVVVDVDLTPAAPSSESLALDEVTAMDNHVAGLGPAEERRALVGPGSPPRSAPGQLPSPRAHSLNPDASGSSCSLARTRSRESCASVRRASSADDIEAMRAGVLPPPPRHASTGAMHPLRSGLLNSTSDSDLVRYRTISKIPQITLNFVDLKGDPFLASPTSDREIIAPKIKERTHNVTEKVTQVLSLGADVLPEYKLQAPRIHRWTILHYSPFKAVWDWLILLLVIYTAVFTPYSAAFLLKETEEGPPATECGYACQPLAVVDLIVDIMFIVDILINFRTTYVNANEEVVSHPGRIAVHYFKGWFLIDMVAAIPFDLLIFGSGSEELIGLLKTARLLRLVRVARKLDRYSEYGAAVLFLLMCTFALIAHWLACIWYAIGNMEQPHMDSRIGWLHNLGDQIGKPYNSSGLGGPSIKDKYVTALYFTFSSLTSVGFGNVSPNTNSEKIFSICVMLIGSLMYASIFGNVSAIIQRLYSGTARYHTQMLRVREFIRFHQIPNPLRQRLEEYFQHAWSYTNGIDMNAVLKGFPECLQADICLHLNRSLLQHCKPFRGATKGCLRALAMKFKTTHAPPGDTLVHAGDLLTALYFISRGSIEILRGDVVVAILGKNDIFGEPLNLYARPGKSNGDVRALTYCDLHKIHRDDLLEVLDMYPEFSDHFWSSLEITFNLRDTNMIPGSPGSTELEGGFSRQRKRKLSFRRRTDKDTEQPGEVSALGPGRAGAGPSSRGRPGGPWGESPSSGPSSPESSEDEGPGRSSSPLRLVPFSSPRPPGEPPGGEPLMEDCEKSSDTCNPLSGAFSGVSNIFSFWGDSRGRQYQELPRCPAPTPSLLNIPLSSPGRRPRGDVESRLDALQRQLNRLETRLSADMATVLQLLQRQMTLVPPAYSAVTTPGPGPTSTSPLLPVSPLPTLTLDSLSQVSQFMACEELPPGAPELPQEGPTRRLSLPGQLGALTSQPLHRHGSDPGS
row,Structure (SMILES),"hERG current change (%, negative = inhibition) at 10uM [%]"
1,Cc1sc2nc(CN3CCCC3)nc(NCc3ccncc3)c2c1C,-69.1
2,O=C(COC(=O)c1cc(-c2ccncc2)nc2ccccc12)Nc1ccc2c(c1)OCO2,2.21
3,O=C(Cc1ccc(F)cc1)NCCS(=O)(=O)N1CCN(c2cccc(Cl)c2)CC1,-16.2
4,O=C1N=C(N2CCCC2)S/C1=C\c1cn[nH]c1-c1ccccc1,-4.48
5,Cc1ccc(C(=O)N/N=C\c2ccc(OC(=O)c3cccc(F)c3)cc2)cn1,11
6,COc1cc(NC(=O)c2ccc(Cl)cc2)c(Cl)cc1NC(=O)c1cccnc1,1.74
7,CCOC(=O)C1CCN(C(=O)COc2ccc(N(C)S(=O)(=O)c3ccc(OCC)cc3)cc2)CC1,-4.08
8,O=c1[nH]cc([N+](=O)[O-])cc1Br,2.05
9,O=C(CSc1nc(-c2ccccc2)cs1)NCc1ccco1,-14.9
10,CCn1nc(C)c(CNC(=O)C2CCC(=O)N(CCc3ccc(Cl)cc3)C2)c1C (centres unmarked),-21.6
11,Cl.N=c1sccn1CC(=O)Nc1ccc(Cl)c(S(=O)(=O)N2CCOCC2)c1,-50.4
12,O=C(CN(CCc1ccccc1)C(=O)Cn1nnc(-c2cccs2)n1)NCc1ccco1,-38.7
13,COc1ccccc1/C=C/C(=O)NCC(=O)N1CCC(N(C)C2CCCC2)CC1,-35
14,O=C(COC(=O)c1ccc(S(=O)(=O)NCc2ccco2)cc1)NC1CCCCC1,-1.72
15,CCC(C)(C)n1nnnc1C(C(C)C)N1CCN(C(=O)c2ccco2)CC1 (centres unmarked),-29.7
16,Cc1ccc2oc(=O)n(CC(=O)O)c2c1,23.8
17,CC(C)(C)c1nc2c(Br)cc(Br)cc2c(=O)o1,18.9
18,Cc1cc(C)c(C)c(S(=O)(=O)N2CCN(Cc3nc4ccccc4[nH]3)CC2)c1C,0.133
19,Cl.OCCN(CCO)CC(O)COc1ccc2c(c1)OCO2 (centres unmarked),2.18
20,Cc1sc(NC(=O)c2ccco2)c(C(c2ccncc2)N2CCOCC2)c1C (centres unmarked),-37.1
21,COCCNC(=O)c1ccc(CN2CCC(Cc3ccccc3)CC2)cc1,-11.6

row,Structure (SMILES),"hERG current change (%, negative = inhibition) at 10uM [%]"
1,CCS(=O)(=O)C1=NSC2=NC(=O)/C(=C\c3ccc(OC(=O)c4ccco4)c(OC)c3)C(=N)N21,8.51
2,CCN(c1ccc(OC)cc1)S(=O)(=O)c1ccc2c(c1)CC(C)N2C(=O)C1CC1 (centres unmarked),19.5
3,CCN(CC)C(=O)C(=O)c1cccn1-c1ccc(C#N)cc1,-18.8
4,CCC(C)(C)NC(=O)CSc1nc(Cc2ccccc2)nc2ccccc12,11.5
5,CCN(c1ccccc1)S(=O)(=O)c1cccc(C(=O)NCC(c2ccco2)N2CCCC2)c1 (centres unmarked),-59.3
6,Nc1ncnc2c1ncn2CCOc1ccccc1,5.18
7,COC(=O)c1ccc(NC(=O)Cn2cnc3c(nnn3-c3cccc(OC)c3)c2=O)cc1,3.08
8,O=C(O)c1cccnc1SCC(=O)N1CCCc2ccccc21,14.6
9,CCCn1cnc2cc(NCc3cccc(OC)c3O)ccc21,-29.3
10,O=C(c1ccco1)N1CCN(S(=O)(=O)c2ccc(Oc3ccccc3)cc2)CC1,-31.5
11,CC(=O)c1cccc(OCC(O)CN2CC=C(c3ccccc3)CC2)c1.O=C(O)C(=O)O (centres unmarked),-68.9
12,Cc1cc(N2CCN(C(=O)c3cccs3)CC2)c(F)cc1[N+](=O)[O-],-67
13,COc1ccccc1NC(=O)CN1CCC(n2c(C)nc3cc(F)ccc32)CC1,-72.2
14,CCNC(=O)NC(=O)CSc1ccccc1F,10.7
15,Nc1ncn[nH]1,13.5
16,CCOC(=O)C1CCN(CCC(=O)Nc2ccc(Br)cc2)CC1,-63.5
17,COC(=O)c1ccc(CNC(=O)COC(=O)Cc2ccsc2)cc1,-6.64
18,O=C(CCn1c(SCC(=O)NCc2ccco2)nc2ccccc2c1=O)NCCc1ccccc1,-34.5
19,NS(=O)(=O)c1ccc2nc(NC(=O)Nc3ccc(F)cc3)sc2c1,6.61
20,Cc1cc(C(=O)N2CCN(Cc3ccccc3)CC2)ccc1[N+](=O)[O-],-32
21,CCCC(=O)Nc1nnc(SCC(=O)NCc2cccs2)s1,8.39

row,Structure (SMILES),"hERG current change (%, negative = inhibition) at 10uM [%]"
1,Cc1ccc(S(=O)(=O)/N=C(\Sc2ccccc2)c2ccccc2)cc1,14.1
2,CCc1cccc2c(C(=O)CN3C(=O)NC4(CCc5ccccc54)C3=O)c[nH]c12 (centres unmarked),10.4
3,COc1ccc(C(C(=O)NC2CCCCC2)N(C(=O)c2ccco2)c2ccc(-n3cnnn3)c(C)c2)cc1 (centres unmarked),8.93
4,O=C(NC1=NCCS1)c1ccc(Cl)c(S(=O)(=O)N2CCCCC2)c1,-2.52
5,O=C(c1ccco1)N1CCN(c2nnc(-c3ccccc3)c3ccccc23)CC1,-75.8
6,CCOc1ccccc1CNc1nc2nc3c(c(=O)n2[nH]1)CCC3,19.6
7,O=C1NC(=O)C(CCc2ccncc2)(CCc2ccncc2)C(=O)N1Cc1ccc(F)cc1,-76.6
8,Cc1ccc(Cn2nnnc2CN2CCC(NC(=O)c3ccccc3F)CC2)cc1,-27.2
9,CCc1nc(NCc2ccccc2)c(C#N)c2c1CCCC2,23.3
10,Cc1[nH]n(-c2ccccc2)c(=O)c1C=NCc1ccco1,-10.7
11,CCN1C(=NCCc2cccnc2)N[C@@H](c2ccccc2)C(C(=O)OC)=C1C,-51.2
12,N=c1c(S(=O)(=O)c2ccc(Br)cc2)cc2c(=O)n3ccccc3nc2n1Cc1ccccc1,27
13,C(#CCN1CCCC1)CC(c1ccccc1)c1ccccc1.Cl,-50.5
14,O=C(Nc1ccnn1C1CCN(C2CCCC2)CC1)c1ccccc1Cl,-45
15,CCOc1[nH]n(-c2ccc(Cl)cc2)c(=O)c1C=NCc1cccnc1,-42.1
16,CCC(=O)NC(NC(=S)Nc1ccccc1Br)C(Cl)(Cl)Cl (centres unmarked),18.2
17,CCOc1ccc(NC(=O)CN(C)C(=O)c2ccc(N3CCCCCC3)c([N+](=O)[O-])c2)cc1OCC,3.4
18,CCCCC(C(=O)NC(=O)NCc1ccccc1)N1C(=O)c2ccccc2C1=O (centres unmarked),11
19,COCCn1nnnc1C(c1cccc(C#N)c1)N1CCCCCC1.Cl (centres unmarked),-56.6
20,CC1CCN(CC(O)COc2ccc(OCC(O)CN3CCC(C)CC3)cc2)CC1 (centres unmarked),3.84
21,COc1cc(NC(=O)NCC2CCN(Cc3ccccc3C)CC2)cc(OC)c1OC,-2.71

row,Structure (SMILES),"hERG current change (%, negative = inhibition) at 10uM [%]"
1,Nc1c(N=O)c(=O)[nH]c(=O)n1-c1ccccc1,10.2
2,COc1ccc(O)c(CN2CCN(CCCc3ccccc3)C(CCO)C2)c1 (centres unmarked),-68.2
3,CCOC(=O)C1=NN(c2cccc(Cl)c2)C2=NC(C)=C(C(=O)OC)C(c3cccs3)N12 (centres unmarked),6.72
4,CC(=O)Nc1ccc(S(=O)(=O)N(c2cccnc2)S(=O)(=O)c2ccc(NC(C)=O)cc2)cc1,-3.89
5,CCOC(=O)C1CCCN(C(=O)c2ccc3nc(-c4cccc(OC)c4)oc3c2)C1 (centres unmarked),-28.6
6,COc1ccc(NC(=O)CCC(=O)N(Cc2ccc(OC)c(OC)c2)c2nccs2)cc1,13.5
7,N#Cc1cc[n+](CC(=O)c2ccc(NC(=O)c3ccccc3)cc2)cc1.[Br-],-14.6
8,c1ccc(Cn2nnnc2C(c2cccnc2)N2CCN(C3CCCCC3)CC2)cc1 (centres unmarked),-24.9
9,CC(=O)Nc1ccc(S(=O)(=O)N2CCC(C(=O)NC3CCCC3)CC2)cc1,-0.813
10,O=C(NCc1ccccc1)c1ccc(Br)o1,8.67
11,C[C@H]1CN=C(N(C)C)N1CCc1ccc(F)cc1,-12.4
12,N#Cc1c(-c2ccccc2)nc(-c2cccnc2)[nH]c1=O,17.6
13,C=CCOc1ccc2oc(=O)cc(C)c2c1,-1.62
14,COC(=O)C1(C)NC(c2ccc(Cl)cc2)C2C(=O)N(c3ccccc3)C(=O)C21 (centres unmarked),-3.27
15,Cc1ccc(-n2c(SCC(=O)NCc3ccco3)nnc2-c2cccnc2)c(C)c1,-34.4
16,Cc1ccc(CNC(=O)CCC2CCCN(Cc3c(C)nn(C(C)C)c3C)C2)o1 (centres unmarked),-16.6
17,CC(CNC(=O)CCC(=O)N1CCOc2ccc(Cl)cc21)c1ccccc1 (centres unmarked),-40.6
18,O=C(CSCC(=O)NCc1ccco1)NCc1ccco1,-66
19,Cc1ccc(CNc2ccc3c(c2)nc(C)n3C)cc1,-21.9
20,O=C(NCCNC(=O)c1cnccn1)c1ccc(Cl)c(Cl)c1,-13.3
